Consider 47 compounds from PubChem BioAssay AID1566 (Sanford-Burnham Center for Chemical Genomics, 2009).

One may read the inhibition as the drop in the measured response relative to a control, in per cent.

Hit rate of the full screen: of about 290,000 compounds, about 1,800 (0.62%) were called active. No stated cut-off is given here; in the data, active means inhibition above about 50%; inactive means the rest. Many of the other results were omitted from the sample, so actives are more common in it than they were.

The assay in a line: NOD2 signaling inhibitors, cell-based, luminescence, uHTS, HEK293 (AID 1566). The note with it: HEK293 NOD2/NF-kB luciferase reporter, at 4 µM, stronger effect = higher value. (In a reporter assay the amount or activity of a reporter protein is the signal.)
For the compound `COc1ccccc1/C=C1\C(=O)NC(=S)N(c2ccccc2)C1=O`, the inhibition was 11.6% (inactive). Take `C=C(CO)CC1CC(O)[C@]2(C)OC3CC4OC5C[C@]6(C)O[C@]7(C)CCC8OC9C[C@]%10(C)OC%11C(C)=CC(=O)OC%11CC%10OC9C[C@@H](C)C8OC7CC6O[C@]5(C)C/C=C\C4OC3CC2O1` (some centres not stated): the inhibition is 4.7% (inactive). Regarding `O=c1[nH]c(=O)n(CCC2=CCCCC2)c(O)c1/C=N/Nc1ccccc1`, the inhibition is 15.6% (inactive). Take `CCC(=O)Nc1cc(C(=O)N2CCC3(CC2)OCCO3)ccc1S(=O)(=O)c1ccc(C)cc1`: the inhibition was 0.8% (inactive). For `CCCNS(=O)(=O)c1ccc(OCC(=O)N2CCN(Cc3ccc4c(c3)OCO4)CC2)cc1`, the inhibition was 20.9% (inactive).

Turning to `C[C@H]1O[C@@H](OC2CC[C@]3(C=O)[C@H]4CC[C@]5(C)[C@@H](C6=CC(=O)OC6)CC[C@]5(O)[C@@H]4CC[C@]3(O)C2)CC2OC(C)(C)OC21` (some centres not stated), the inhibition was 73% (active). On to `O=C(c1ccc(N2CCCCC2)c([N+](=O)[O-])c1)N1CCC2(CC1)OCCO2`, for which the inhibition is 9.1% (inactive). With `O=C(Cn1cc(C(=O)c2ccccc2F)c2ccccc21)NC1CC1`, the inhibition was 13.6% (inactive). Regarding `CCOc1ccc(N2C(=O)NC(=O)/C(=C/c3cnc(SC)nc3)C2=O)cc1`, the inhibition was 3% (inactive). Turning to `Cc1nc2ccc(Cl)cc2c(=O)n1-c1cccc(Cl)c1`, the inhibition was -2.1% (inactive). For `O=C(Cn1nc(Cc2cccnc2)c2ccccc2c1=O)N1CCC2(CC1)OCCO2`, the inhibition is 20.3% (inactive). Take `COc1ccc(CNCCc2ccc(Cl)cc2Cl)cc1`: the inhibition was -27.6% (inactive). Turning to `C[C@H]1C[C@@H](C)C(=O)[C@@H]([C@H](O)CC2CC(=O)NC(=O)C2)C1`, the inhibition is 73% (active). As for `CCCCn1c(O)c(C(C)=NCCN2CCOCC2)c(=O)[nH]c1=O`, the inhibition was 2.3% (inactive).

As to `COc1cc(N2CCOCC2)ccc1/C=C1\C(=O)NC(=O)N(C2CCCCC2)C1=O`, the inhibition was 12% (inactive).

Regarding `Cc1[nH]c2ccc(OC(F)(F)F)cc2c1CCNCc1ccc(Cl)cc1`, the inhibition was 2.1% (inactive). Turning to `Cn1cccc1CN1CCN(C(=O)COc2ccccc2)CC1`, the inhibition is 16.7% (inactive). The result for `O=C(Nc1ccc(OC(=O)N2CCCC2)cc1)N1CCOCC1` reads 12.5% (inactive); that for `COC(=O)C(C)NC(=S)N1CC2C[C@@H](C1)Cn1c2cccc1=O` (some centres not stated), 14.9% (inactive). With `N=C1C(c2ccccc2)=C(O)CN1Cc1ccco1`, the inhibition is 8.2% (inactive).

Consider `C[C@@H]1CC[C@H]2[C@@H](C)C(=O)O[C@@H]3O[C@@]4(C)CC[C@@H]1[C@]32OO4`, for which the inhibition was 9% (inactive).

Take `C[C@H]1O[C@@H](O[C@H]2[C@@H](O)C[C@H](O[C@H]3[C@@H](O)C[C@H](O[C@H]4CC[C@@]5(C)[C@H](CC[C@@H]6[C@@H]5CC[C@]5(C)[C@@H](C7=CC(=O)OC7)CC[C@]65O)C4)O[C@@H]3C)O[C@@H]2C)C[C@H](O)[C@@H]1O`: the inhibition is 73.9% (active). Take `FC(F)(F)c1cccc(C2NCc3ccccc3-n3cccc32)c1` (configuration not stated): the inhibition is 9.8% (inactive).

As for `Cc1ccc(CN2CCN(CC(=O)N3CCC4(CC3)OCCO4)C2=O)cc1`, the inhibition is -1.6% (inactive). The result for `C=C(C=O)C[C@@H]1C[C@H](O)C2OC3C[C@]4(C)OC5/C=C\CC6OC7C(CC=CCC6OC5CCCC4OC3CC2O1)OC1CC2OC3CC(=O)OC3C[C@@H](C)C[C@@]2(C)OC1C[C@@H]7C` (some centres not stated) reads 58.2% (active); that for `C=CCn1c(O)c(/C(C)=N/NC(=S)Nc2ccccc2)c(=O)[nH]c1=O`, 10.8% (inactive); that for `CC(=O)Nc1cc(C(=O)N2CCC3(CC2)OCCO3)ccc1S(=O)(=O)c1ccc(Cl)cc1`, 6.8% (inactive). Consider `CC1CCCN(c2ccc(C(=O)N3CCC4(CC3)OCCO4)cc2[N+](=O)[O-])C1` (configuration not stated), for which the inhibition is 15.8% (inactive).

On to `CC12CC[C@H]3[C@@H](CCC4(O)C[C@H](O)CCC34/C=N/NC(=O)c3ccc(O)cc3)C1(O)CCC2C1=CC(=O)OC1` (some centres not stated), for which the inhibition is 9.1% (inactive).

As for `COC(=O)c1nc(-c2ccc3c(n2)C(=O)C(N)=C(OC)C3=O)c(N)c(-c2ccc(OC)c(OC)c2O)c1C`, the inhibition was 57.2% (active).

Regarding `COc1ccc(C(=O)N/N=C/C23CC[C@@H](O)CC2(O)CC[C@@H]2[C@@H]3CCC3(C)C(C4=CC(=O)OC4)CCC23O)cc1` (some centres not stated), the inhibition is 27.3% (inactive). Turning to `C=C(CC1CC(O)[C@]2(C)OC3CC4OC5C[C@]6(C)O[C@]7(C)CCC8OC9C[C@]%10(C)OC%11C(C)=CC(=O)OC%11CC%10OC9C[C@@H](C)C8OC7CC6O[C@]5(C)C/C=C\C4OC3CC2O1)C(=O)O` (some centres not stated), the inhibition is 12.8% (inactive). For `Cc1cccc(-n2c(O)c(C=NCCN3CCNCC3)c(=O)[nH]c2=S)c1` the value was -4.3% (inactive); for `CC1C(OC(=O)CCC(=O)NC(C)(C)CO)O[C@H]2OC3(C)CC[C@H]4[C@H](C)CCC1C24OO3` (some centres not stated), 64.5% (active); for `CCCCn1c(=O)c(C(=O)Nc2ccccc2N)c(O)c2ccccc21`, 2.4% (inactive).

With `CCOc1ccc(-c2cc(C)[n+](CCO)c(-c3ccc(OCC)cc3)c2)cc1`, the inhibition was 0.3% (inactive).

`COc1ccc(C2=NS(=O)(=O)N(C)C(C(=O)N3CCC4(CC3)OCCO4)=C2)cc1OC`: the inhibition is 8.1% (inactive).

Regarding `COc1cc2c(cc1OC)C(C(=O)N(C)C1CCCCC1)C1CCCCN1C2=O` (configuration not stated), the inhibition is 9.9% (inactive).

Consider `CCNC(=O)[C@H]1O[C@@H](n2cnc3c(N)ncnc32)[C@H](O)[C@@H]1O`, for which the inhibition is -24.1% (inactive). As to `CC(C)c1oc(=O)cc2c1[C@@H](O)[C@H]1OC(=O)[C@@]3(C)C[C@@H](O)[C@@H](O)[C@@]2(C)C13` (some centres not stated), the inhibition was 64.6% (active). In the case of `CCCCNS(=O)(=O)c1ccc(OCC(=O)N2CCN(Cc3ccc4c(c3)OCO4)CC2)cc1`, the inhibition was 51.1% (active).

Regarding `COCCN1C(=O)NC(=O)/C(=C\c2ccc(Br)cc2)C1=O`, the inhibition is 0.7% (inactive). Take `CCc1ccc(OCC(=O)N2CCN(Cc3ccc4c(c3)OCO4)CC2)cc1`: the inhibition was -4.3% (inactive). The result for `CCOc1ccc(-c2cc(C)[n+](CCN3CCOCC3)c(-c3ccc(OCC)cc3)c2)cc1` reads 21.6% (inactive); that for `CNc1ccc2nc3ccccc3[n+](C)c2c1`, 54.7% (active); that for `CC12CC[C@H]3[C@@H](CCC4(O)C[C@H](O)CCC34/C=N/NC(=O)c3ccccc3O)C1(O)CCC2C1=CC(=O)OC1` (some centres not stated), 17.2% (inactive). `CCOc1ccc(-n2c(-c3cccs3)nc3ccccc3c2=O)cc1`: the inhibition was 21.3% (inactive).
